Source: PubChem BioAssay AID1159580 (chemical genetic matrix, 2015)
Screen size: about 5,500 compounds; about 2,000 (36%) were called active. Another 18% or so got no clear call; they are omitted. Rule as the data show it: active = normalized growth mostly below about 0.91 (no sharp cut-off); inconclusive = no clear call, values can overlap the other calls; inactive = mostly above about 0.92. The list shows a part of the results.

Assay: chemical genetic growth profiling, strain panel (AID 1159580);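 also: tested at 20 µM; growth read once vehicle control cultures reached saturation at 30 °C; 1 = growth at the plate median or of vehicle wells; lower values mean less growth of the strain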
Settings: S. cerevisiae deletion strains, growth OD

Measured: normalized growth

CCC(c1ccc(O)cc1)C(CC)c1ccc(O)cc1 (stereo not drawn)
active: locus YAL026C, strain drs2, active compounds read low 0.835 | locus YAL030W, strain snc1, active compounds read low 0.918 | locus YBR009C, strain hhf1, active compounds read low 0.77 | locus YCL011C, strain gbp2, active compounds read low 0.858 | locus YDR069C, strain doa4, active compounds read low 0.894 | locus YDR137W, strain rgp1, active compounds read low 0.415 | locus YDR159W, strain sac3, active compounds read low 0.723 | locus YEL003W, strain gim4, active compounds read low 0.891 | locus YER015W, strain faa2, active compounds read low 0.901 | locus YGL173C, strain kem1, active compounds read low 0.825 | locus YGL240W, strain doc1, active compounds read low 0.863 | locus YHR013C, strain ard1, active compounds read low 1.21 [resistant] | locus YJL095W, strain BCK1 (second series), active compounds read low 0.799 | locus YJL129C, strain trk1, active compounds read low 0.675 | locus YJL164C, strain tpk1, active compounds read low 0.687 | locus YJL166W, strain qcr8, active compounds read low 0.812
inactive: locus YAL013W, strain DEP1, active compounds read low 0.998 | locus YAL021C, strain ccr4, active compounds read low 0.93 | locus YBL061C, strain skt5, active compounds read low 0.982 | locus YBR021W, strain FUR4, active compounds read low 0.972 | locus YBR023C, strain chs3, active compounds read low 0.966 | locus YBR171W, strain sec66, active compounds read low 0.993 | locus YBR229C, strain ROT2, active compounds read low 0.993 | locus YBR231C, strain swc5, active compounds read low 0.989 | locus YBR279W, strain paf1, active compounds read low 0.95 | locus YCL016C, strain dcc1, active compounds read low 0.95 | locus YCL029C, strain bik1, active compounds read low 0.987 | locus YCL061C, strain MRC1, active compounds read low 0.958 | locus YCL069W, strain vba3, active compounds read low 0.951 | locus YCR088W, strain abp1, active compounds read low 0.974 | locus YDL005C, strain med2, active compounds read low 0.92 | locus YDL035C, strain GPR1, active compounds read low 0.914 | locus YDL040C, strain nat1, active compounds read low 0.998 | locus YDL074C, strain BRE1, active compounds read low 0.878 | locus YDL101C, strain DUN1, active compounds read low 0.989 | locus YDL134C, strain PPH21, active compounds read low 0.998 | locus YDL185W, strain tfp1, active compounds read low 0.995 | locus YDL192W, strain arf1, active compounds read low 0.969 | locus YDR001C, strain nth1, active compounds read low 0.997 | locus YDR101C, strain arx1, active compounds read low 0.968 | locus YDR150W, strain NUM1, active compounds read low 1.01 | locus YDR162C, strain NBP2, active compounds read low 0.931 | locus YDR195W, strain ref2 1.02 | locus YDR297W, strain sur2, active compounds read low 0.923 | locus YDR318W, strain mcm21, active compounds read low 0.944 | locus YDR334W, strain swr1, active compounds read low 1.02 | locus YDR335W, strain msn5, active compounds read low 0.938 | locus YDR388W, active compounds read low 0.966 | locus YDR392W, strain spt3, active compounds read low 0.743 | locus YDR502C, strain sam2, active compounds read low 0.959 | locus YEL037C, strain rad23, active compounds read low 1 | locus YEL061C, strain CIN8 (second series), active compounds read low 1 | locus YEL061C, strain CIN8, active compounds read low 1 | locus YER016W, strain bim1, active compounds read low 0.94 | locus YER110C, active compounds read low 1.01 | locus YER111C, strain swi4, active compounds read low 1 | locus YER155C, strain BEM2 (second series), active compounds read low 0.942 | locus YER155C, strain BEM2, active compounds read low 1.02 | locus YER167W, strain BCK2, active compounds read low 0.972 | locus YFR010W, strain ubp6, active compounds read low 0.957 | locus YGL078C, strain dbp3, active compounds read low 0.976 | locus YGL086W, strain mad1, active compounds read low 0.958 | locus YGL167C, strain pmr1, active compounds read low 0.987 | locus YGL227W, strain vid30, active compounds read low 0.994 | locus YGL248W, strain PDE1, active compounds read low 0.998 | locus YGL253W, strain hxk2, active compounds read low 0.953 | locus YGR078C, strain PAC10, active compounds read low 0.952 | locus YGR135W, strain pre9, active compounds read low 0.968 | locus YGR229C, strain SMI1, active compounds read low 0.813 | locus YGR252W, strain gcn5, active compounds read low 0.902 | locus YHR027C, strain rpn1, active compounds read low 0.933 | locus YHR030C, strain SLT2, active compounds read low 0.993 | locus YHR079C, strain IRE1 (second series), active compounds read low 0.971 | locus YHR094C, strain hxt1, active compounds read low 0.999 | locus YHR129C, strain ARP1, active compounds read low 1.01 | locus YHR142W, strain chs7, active compounds read low 0.911 | locus YHR200W, strain rpn10, active compounds read low 0.981 | locus YIL073C, strain SPO22, active compounds read low 0.951 | locus YIL125W, strain kgd1, active compounds read low 0.994 | locus YIR030C, strain dcg1, active compounds read low 1.01 | locus YJL092W, strain hpr5, active compounds read low 0.967 | locus YJL095W, strain BCK1, active compounds read low 0.855 | locus YJL115W, strain asf1, active compounds read low 1.02 | locus YJL134W, strain LCB3, active compounds read low 0.999 | locus YJL154C, strain vps35, active compounds read low 0.996 | locus YJL168C, strain set2, active compounds read low 0.994 | locus YJL187C, strain SWE1 (second series), active compounds read low 0.964 | locus YJR043C, strain POL32, active compounds read low 0.999
